This passage reports efficacy, AC50 and outcome results from PubChem BioAssay (NCATS).

The conditions of assay [1]: Ebola virus entry assay, green fluorescence channel.
For assay [2] the following is noted: Ebola virus entry assay, blue channel fluorescence.
For assay [3] the following is noted: Ebola virus entry assay, ratio channel.
The conditions of assay [4]: Ebola virus entry assay, reporter ratio channel; Channel type: primary.

Molecules are shown by their SMILES. Values without a mark were called inactive. For part of these data: Measured potencies and affinities stand elsewhere. Active and inactive are the calls of the source. The rule behind the calls is not given here.
Throughout, for efficacy: 0% is about no effect.

Take `COC(=O)C1=C(C)NC(C)=C(C(=O)OCCN2CCN(C(c3ccccc3)c3ccccc3)CC2)C1c1cccc([N+](=O)[O-])c1` (stereo not drawn): the efficacy in assay [1] was 60.1%. Further, the figures for the AC50 in assay [2], in assay [3] and in assay [4] were 15.8 µM (active), 10 µM (active) and 10 µM (active), respectively.

Consider `C[C@@]12C(=O)OC(=O)[C@]1(C)C1CCC2O1`, for which the efficacy in assay [1] was 65.6%. The figures for the AC50 in assay [2], in assay [3] and in assay [4] were 5.62 µM (active), 7.94 µM (active) and 7.94 µM (active), respectively.

As for `CCCCN(CCCC)CC(O)c1cc(Cl)cc2c1-c1ccc(Cl)cc1/C2=C/c1ccc(Cl)cc1` (stereo not drawn), the efficacy in assay [1] was 120%. The AC50 in assay [2], in assay [3] and in assay [4] was 39.8 µM (active) each time.

Consider `C[C@H](N)[C@H](O)c1ccc(O)c(O)c1`, for which the efficacy in assay [1] is 56.6%. Besides, the AC50 (commonly the concentration giving half of the maximal activity seen) in assay [2] was 5.62 µM (active); in assay [3] it was 4.47 µM (active); in assay [4], 4.47 µM (active).

For the molecule `CN(CCCN1c2ccccc2CCc2ccccc21)CC(=O)c1ccc(Cl)cc1`, in assay [1], the efficacy is 78.9%. Besides, the AC50 in assay [2] is 22.4 µM (active); in assay [3], 25.1 µM (active); in assay [4] it was 25.1 µM (active).

In the case of `CC(N)C(=O)OC(C)(C)Cc1ccc(Cl)cc1` (stereo not drawn), the efficacy in assay [1] was 77%. Moreover, the AC50 was 15.8 µM (active) in assay [2], 14.1 µM (active) in assay [3] and 14.1 µM (active) in assay [4].

For the molecule `COC(=O)Nc1nc2ccc(S(=O)c3ccccc3)cc2[nH]1` (stereo not drawn), the efficacy in assay [1] was 35.9%. In addition, the AC50 in assay [2] is 3.16 µM (active); in assay [3], 1.78 µM (active); in assay [4], 1.78 µM (active).

For `CCOC(=O)[C@H](CCc1ccccc1)N[C@H]1CCc2ccccc2N(CC(=O)O)C1=O`, the efficacy in assay [1] is 88%. Moreover, the AC50 in assay [2], in assay [3] and in assay [4] was 3.98 µM (active) in each case.

Take `CN(C)CCCOC1(Cc2ccccc2)CCCCCC1`: in assay [1], the efficacy is 64.1%. Further, the AC50 in assay [2] is 17.8 µM (active); in assay [3], 14.1 µM (active); in assay [4], 14.1 µM (active).

As for `CN1CCCC(CC2c3ccccc3Sc3ccccc32)C1` (stereo not drawn), the efficacy in assay [1] was -153%. The AC50 in assay [2] was 5.62 µM (active); in assay [3], 3.16 µM (active); in assay [4], 3.16 µM (active).

`CC(C(O)c1ccccc1)N(C)C/C=C/c1ccccc1` (stereo not drawn): in assay [1], the efficacy was 90.1%. The AC50 in assay [2] was 22.4 µM (active); in assay [4] it was 35.5 µM (active). Moreover, in assay [3], the outcome was inactive.

Take `CC(=O)OC1(c2ccccc2)CCN(CCc2ccccc2)CC1`: the efficacy in assay [1] is 56.2%. Besides, the AC50 in assay [2], in assay [3] and in assay [4] was 31.6 µM (active) in each case.

Regarding `CCOC(=O)C1(c2ccccc2)CCN(CCc2ccc(N)cc2)CC1`, in assay [1], the efficacy was 105%. Also, the AC50 in assay [2] is 28.2 µM (active); in assay [3], 20 µM (active); in assay [4], 20 µM (active).

`Cc1c(C)c2c(c(C)c1OC(=O)CCC(=O)OCCO)CC[C@@](C)(CCC[C@H](C)CCC[C@H](C)CCCC(C)C)O2`: the efficacy in assay [1] was -73.4%. Further, the AC50 in assay [2] and in assay [4] was 39.8 µM (active) each time. Moreover, the outcome in assay [3] was inactive.

In the case of `C=CCN1CC[C@]23CCCC[C@H]2[C@H]1Cc1ccc(O)cc13`, the efficacy in assay [1] was 55.2%. Besides, the AC50 in assay [2] and in assay [4] was 39.8 µM (active) each time. In addition, in assay [3], the outcome was inactive.

`CCCCCCCCCCOCC(O)CN` (stereo not drawn): the efficacy in assay [1] was -191%. The AC50 in assay [2] was 4.47 µM (active); in assay [3], 1.78 µM (active); in assay [4], 1.78 µM (active).

Consider `CCOC(=O)COc1ccc2c(C)c(CCN(CC)CC)c(=O)oc2c1Cl`, for which, in assay [1], the efficacy is 158%. Also, the AC50 in assay [2] is 28.2 µM (active); in assay [3], 25.1 µM (active); in assay [4], 25.1 µM (active).

As to `CCC(C(=O)OCCOCCN(CC)CC)c1ccccc1` (stereo not drawn), in assay [1], the efficacy is 61.4%. The results for the AC50 in assay [2], in assay [3] and in assay [4] were 28.2 µM (active), 22.4 µM (active) and 22.4 µM (active), respectively.

Consider `COc1ccc2c(c1)c(CC(=O)OCC(=O)O)c(C)n2C(=O)c1ccc(Cl)cc1`, for which, in assay [1], the efficacy is 44.7%. Further, the outcome in assay [2], in assay [3] and in assay [4] was inactive.

On to `CCCCOc1cc(C(=O)OCCN(CC)CC)ccc1N`, for which the efficacy in assay [1] was 52.2%. Besides, the half-maximal activity concentration (AC50) in assay [2], in assay [3] and in assay [4] was 31.6 µM (active) throughout.

`CCCCNc1ccc(C(=O)OCCN(CC)CC)cc1`: the efficacy in assay [1] is 87.1%. Besides, the AC50 in assay [2] was 39.8 µM (active); in assay [3], 22.4 µM (active); in assay [4], 22.4 µM (active).

With `CCN(CC)CCOc1ccccc1C(=O)CCc1ccccc1`, the efficacy in assay [1] is 42.3%. Moreover, the AC50 was 15.8 µM (active) in assay [2], 14.1 µM (active) in assay [3] and 14.1 µM (active) in assay [4].

With `CN(C(=O)CN(CCO)CC(=O)N(C)C(C)(C)Cc1ccccc1)C(C)(C)Cc1ccccc1`, the efficacy in assay [1] was 43.4%. In addition, the half-maximal activity concentration (AC50) in assay [2] was 7.94 µM (active); in assay [3], 5.62 µM (active); in assay [4], 5.62 µM (active).

As to `CCOC(=O)N1CCC(Nc2ccc(Cl)cc2N)CC1`, in assay [1], the efficacy was 119%. The AC50 in assay [2] and in assay [4] was 39.8 µM (active) throughout. Also, the outcome in assay [3] was inactive.

Consider `COc1cccc(CCc2ccccc2OCC(CN(C)C)OC(=O)CCC(=O)O)c1` (stereo not drawn), for which, in assay [1], the efficacy was 95.8%. The AC50 in assay [2] was 1.78 µM (active); in assay [3], 2 µM (active); in assay [4] it was 2 µM (active).

Take `CC(C)(C)c1ccc(C(O)CCCN2CCC(C(O)(c3ccccc3)c3ccccc3)CC2)cc1` (stereo not drawn): the efficacy in assay [1] is 59%. The values for the AC50 in assay [2], in assay [3] and in assay [4] were 1.41 µM (active), 0.891 µM (active) and 0.891 µM (active), respectively.

Regarding `CCc1ccc(C2CCNCC2)cc1`, the efficacy in assay [1] was 65.4%. For the same molecule, the AC50 in assay [2] was 25.1 µM (active); in assay [4], 31.6 µM (active). The result in assay [3] was inactive.
